In PubChem BioAssay AID1159580 (chemical genetic matrix, 2015):
The whole screen tested about 5,500 compounds, of which about 2,000 (36%) were called active. About 18% were inconclusive and are not listed. Rule as the data show it: active = normalized growth mostly below about 0.91 (no sharp cut-off); inconclusive = no clear call, values can overlap the other calls; inactive = mostly above about 0.92. Some of the results follow.

Experiment: chemical genetic growth profiling, strain panel (AID 1159580);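 also: tested at 20 µM; growth read once vehicle control cultures reached saturation at 30 °C; 1 = growth at the plate median or of vehicle wells; lower values mean less growth of the strain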
Settings: S. cerevisiae deletion strains, growth OD
[1] = locus YAR019C, strain CDC15, stronger effect = lower value
[2] = locus YBL105C, strain PKC1, stronger effect = lower value
[3] = locus YBR135W, strain CKS1, stronger effect = lower value
[4] = locus YBR136W, strain MEC1, stronger effect = lower value
[5] = locus YBR160W, strain CDC28, stronger effect = lower value
[6] = locus YDL017W, strain CDC7, stronger effect = lower value
[7] = locus YDL028C, strain MPS1, stronger effect = lower value
[8] = locus YDL101C, strain DUN1, stronger effect = lower value
[9] = locus YDL108W, strain KIN28, stronger effect = lower value
[10] = locus YDL132W, strain cdc53, stronger effect = lower value
[11] = locus YDL214C, strain PRR2, stronger effect = lower value
[12] = locus YDR052C, strain DBF4, stronger effect = lower value
[13] = locus YDR054C, strain cdc34, stronger effect = lower value
[14] = locus YDR226W, strain ADK1, stronger effect = lower value
[15] = locus YDR477W, strain SNF1, stronger effect = lower value
[16] = locus YER123W, strain YCK3, stronger effect = lower value
[17] = locus YER133W, strain GLC7, stronger effect = lower value
[18] = locus YFL009W, strain cdc4, stronger effect = lower value
[19] = locus YFL029C, strain CAK1, stronger effect = lower value
[20] = locus YFR003C, strain YPI1, stronger effect = lower value
[21] = locus YFR019W, strain FAB1, stronger effect = lower value
[22] = locus YFR028C, strain CDC14, stronger effect = lower value
[23] = locus YGR040W, strain KSS1, stronger effect = lower value
[24] = locus YGR052W, strain FMP48, stronger effect = lower value
[25] = locus YGR092W, strain DBF2, stronger effect = lower value
[26] = locus YHR030C, strain SLT2, stronger effect = lower value
[27] = locus YHR079C, strain IRE1, stronger effect = lower value
[28] = locus YHR082C, strain KSP1, stronger effect = lower value
[29] = locus YHR205W, strain SCH9, stronger effect = lower value
[30] = locus YIL147C, strain SLN1, stronger effect = lower value
[31] = locus YJL095W, strain BCK1, stronger effect = lower value
[32] = locus YJL128C, strain PBS2, stronger effect = lower value
[33] = locus YJL157C, strain FAR1, stronger effect = lower value
[34] = locus YJR016C, strain ILV3, stronger effect = lower value
[35] = locus YJR066W, strain TOR1 (second series), stronger effect = lower value
[36] = locus YJR066W, strain TOR1, stronger effect = lower value
[37] = locus YKL048C, strain ELM1, stronger effect = lower value
[38] = locus YKL067W, strain YNK1, stronger effect = lower value
[39] = locus YKL101W, strain HSL1, stronger effect = lower value
[40] = locus YKL193C, strain SDS22, stronger effect = lower value
[41] = locus YKL203C, strain TOR2, stronger effect = lower value
[42] = locus YLR113W, strain HOG1, stronger effect = lower value
[43] = locus YLR133W, strain CKI1, stronger effect = lower value
[44] = locus YLR403W, strain SFP1, stronger effect = lower value
[45] = locus YML070W, strain DAK1, stronger effect = lower value
[46] = locus YMR001C, strain CDC5, stronger effect = lower value
[47] = locus YMR205C, strain PFK2 (second series), stronger effect = lower value
[48] = locus YMR277W, strain FCP1, stronger effect = lower value
[49] = locus YNL006W, strain LST8, stronger effect = lower value
[50] = locus YNL020C, strain ARK1, stronger effect = lower value
[51] = locus YNL161W, strain CBK1, stronger effect = lower value
[52] = locus YNL183C, strain NPR1, stronger effect = lower value
[53] = locus YNL207W, strain RIO2, stronger effect = lower value
[54] = locus YNL222W, strain SSU72, stronger effect = lower value
[55] = locus YNL307C, strain MCK1 (second series), stronger effect = lower value
[56] = locus YOL078W, strain AVO1, stronger effect = lower value
[57] = locus YOL136C, strain PFK27, stronger effect = lower value
[58] = locus YOR061W, strain CKA2, stronger effect = lower value
[59] = locus YOR119C, strain RIO1, stronger effect = lower value
[60] = locus YOR231W, strain MKK1, stronger effect = lower value
[61] = locus YOR329C, strain SCD5, stronger effect = lower value
[62] = locus YPL031C, strain PHO85, stronger effect = lower value
[63] = locus YPL153C, strain RAD53, stronger effect = lower value
[64] = locus YPL204W, strain HRR25, stronger effect = lower value
[65] = locus YPL209C, strain IPL1, stronger effect = lower value
[66] = locus YPL256C, strain CLN2, stronger effect = lower value
[67] = locus YPR025C, strain CCL1, stronger effect = lower value
[68] = locus YPR106W, strain ISR1, stronger effect = lower value
[69] = locus YPR111W, strain DBF20, stronger effect = lower value
[70] = strain NNK1, stronger effect = lower value
[71] = strain TSCII, stronger effect = lower value

Measured: normalized growth

COC(=O)C1=C(Nc2ccccc2NS(=O)(=O)c2ccc(C(F)(F)F)cc2Cl)CSC1
inactive: [1] 0.977 | [2] 0.983 | [3] 0.976 | [4] 0.978 | [5] 0.977 | [6] 0.973 | [7] 0.976 | [8] 0.962 | [9] 0.985 | [10] 0.984 | [11] 0.939 | [12] 0.987 | [13] 0.995 | [14] 0.972 | [15] 0.947 | [16] 0.944 | [17] 0.966 | [18] 0.985 | [19] 0.973 | [20] 0.984 | [21] 0.976 | [22] 0.964 | [23] 0.933 | [24] 1.03 | [25] 0.957 | [26] 0.977 | [27] 0.97 | [28] 1.02 | [29] 0.972 | [30] 0.987 | [31] 0.985 | [32] 0.919 | [33] 0.949 | [34] 0.972 | [35] 0.942 | [36] 1.03 | [37] 0.945 | [38] 0.959 | [39] 0.932 | [40] 0.975 | [41] 1.01 | [43] 0.937 | [44] 0.903 | [45] 0.928 | [46] 0.977 | [47] 0.952 | [48] 0.985 | [49] 0.989 | [50] 0.951 | [51] 0.977 | [52] 0.966 | [53] 0.967 | [54] 0.978 | [55] 0.953 | [56] 0.975 | [57] 0.935 | [58] 0.955 | [59] 1.02 | [60] 0.91 | [61] 0.985 | [62] 0.971 | [63] 0.948 | [64] 0.936 | [65] 0.975 | [66] 0.918 | [67] 0.982 | [68] 0.943 | [69] 0.979 | [70] 0.971 | [71] 0.978
active: [42] 0.84

COC(=O)c1sccc1NS(=O)(=O)c1cc(Cl)cc(Cl)c1
inactive: [1] 0.955 | [2] 0.946 | [3] 0.958 | [4] 0.951 | [5] 0.947 | [6] 0.954 | [7] 0.958 | [8] 0.949 | [9] 0.961 | [10] 0.958 | [11] 0.975 | [12] 0.957 | [13] 0.944 | [14] 0.954 | [15] 0.977 | [16] 0.994 | [17] 0.987 | [18] 0.954 | [19] 0.951 | [20] 0.957 | [21] 0.967 | [22] 0.958 | [23] 0.981 | [24] 1.05 | [25] 0.948 | [26] 1.04 | [27] 1.01 | [28] 1.06 | [29] 0.992 | [30] 0.955 | [31] 1.07 | [32] 0.925 | [33] 0.976 | [34] 0.959 | [35] 1.01 | [36] 1.06 | [37] 0.939 | [38] 0.973 | [39] 0.959 | [40] 0.958 | [41] 1.05 | [42] 0.92 | [43] 0.962 | [44] 0.996 | [45] 0.991 | [46] 0.949 | [47] 0.978 | [48] 0.96 | [49] 0.96 | [50] 0.964 | [51] 0.954 | [52] 1.02 | [53] 0.955 | [54] 0.953 | [55] 0.956 | [56] 0.963 | [57] 0.996 | [58] 0.979 | [59] 1.03 | [60] 0.986 | [61] 0.961 | [62] 0.987 | [63] 1.01 | [64] 0.975 | [65] 0.947 | [66] 0.963 | [67] 0.957 | [68] 0.945 | [69] 0.935 | [70] 0.948 | [71] 0.952
